Sampled rows, rich in hits. Any-hit rate of the full collection: about 21%.
CHX counter = counter-screen for Shiga toxin inhibitors: cycloheximide protein synthesis inhibition; 12% of 300,000 active; max response, %; cell reporter, cycloheximide protein synthesis inhibition counterscreen; AID 2314; in the data active = max response mostly above about 13%, no sharp cut-off; inactive = mostly below about 14%; note: read at 38.3 µM for the half of the compounds with a filed dose
Shiga toxin inh = inhibitors of Shiga toxin in Vero cells; Vero cells, Shiga toxin protein synthesis inhibition reporter; inhibition, % at 38.7 µM; 9.2% of 290,000 active; AID 2315; in the data active = inhibition mostly above about 28%, no sharp cut-off; inactive = mostly below about 43%
NS1 inh = inhibitors of influenza NS1 protein function; Potency, µM (titrated, usually from 46.1 µM); 0.4% of 270,000 active; calls by dose curve; note: actives are rising curves; nearly all actives have a fitted effect of over 50% in size
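Read-out: OD600 growth recovery of NS1-expressing budding yeast. Cells grown overnight at 30C in -URA glucose medium, washed, resuspended and diluted 1:100 in 2% galactose assay medium, pH 6.0. Same strain lacking NS1 served as positive control.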
Sm TGR block = S. mansoni TGR enzyme inhibition; purified TGR, DTNB reduction, TNB absorbance 405 nm; Potency, µM (titrated, usually from 114 µM), actives largely listed as inhibitors; 3% of 360,000 active; AID 485364; note: nearly all actives have a fitted effect of over 60% in size
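First, TGR (20 nM dispensed) and NADPH were mixed with compound. Second, a 15 min room-temperature incubation followed. Third, further NADPH and then DTNB were added to start the reaction. Finally, TNB absorbance was monitored kinetically.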
Pf growth 96h = inhibits malaria parasite growth, 96 h | P. falciparum luciferase reporter growth, 96 h | 6.9% of 320,000 active | Potency, µM (doses to about 28.7 µM), most hits filed as inhibitors | AID 504834
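Parasite growth measured via integrated firefly luciferase reporter in P. falciparum. Infected erythrocytes at 2% hematocrit, 0.05% parasitemia final were treated 96 hours at 37 C under 5% CO2, and luminescence was read.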
Pf growth 48h = P. falciparum growth inhibition at 48 hours (one generation); P. falciparum luciferase growth in erythrocytes, 48 h; AID 504832; Potency, µM (series often up to 28.7 µM), most hits filed as inhibitors; 5.9% of 310,000 active
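Parasite viability was followed by luminescence of a genomically integrated firefly luciferase. Cultures held 0.1% parasitemia at 2% hematocrit (final), incubated under 5% CO2 at 37 C.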
Numbers stand for hits; i = inactive; ? = inconclusive; nt = not tested or not shown; [ ] = dose if it differs, or a comment. Unless noted, calls come from the whole dose curve; as a rule, active = well fitted curve in the direction sought with a large enough effect; inconclusive = small, poorly fitted or top-dose-only effect, or another doubt; inactive = no such curve, though single readings can be large; an effect the other way counts as inactive or inconclusive.

SMILES | CHX counter | Shiga toxin inh | NS1 inh | Sm TGR block | Pf growth 96h | Pf growth 48h
CC1(C)Cc2c(sc(NC(=O)/C=C/C(=O)O)c2C#N)CO1 | i | i | i | ? | 2.9µM | 4.1µM
CCN(c1ccccc1)S(=O)(=O)c1ccc(NC(=O)c2cc(=O)c3c(C)cc(C)cc3o2)cc1 | nt | nt | nt | i | nt | nt
O=C(CSc1nc2ccccc2c(=O)n1CCCN1CCOCC1)Nc1cccc(S(=O)(=O)N2CCCCCC2)c1 | i | i | i | i | 0.52µM | 0.52µM
COc1cc(-c2noc(-c3cc(C)[nH]n3)n2)cc(OC)c1OC | nt | nt | nt | i | nt | nt
COc1ccc(CCn2c(N)c(S(=O)(=O)c3cccs3)c3nc4ccccc4nc32)cc1OC | i | i | i | i | ? | 9.3µM
COc1cccc(CN2CCCC(C(=O)c3ccc4c(c3)OCO4)C2)c1O (stereo unspecified) | i | i | i | i | i | ?
CCOc1ccc(NC(=O)/C=C\C(=O)N(c2ccc(C(C)C)cc2)C(C(=O)NCc2ccco2)c2ccc(F)cc2)cc1 (stereo unspecified) | nt | nt | nt | 56.2µM | nt | nt
Cc1cc(C)cc(C(=O)NCCCc2ccccc2)c1 | i | i | i | nt | i | i
O=C(CNCc1ccccc1)Nc1ccc(F)cc1 | 34.6 | i | i | i | i | i
O=C(c1cc(-c2ccc(Cl)c(Cl)c2)on1)N1CCCCC1 | 40 | 120 | i | i | ? | i
CCN1C(=O)[C@H]2[C@H]3[C@H](O)[C@H](O)C/C(=N\O[C@H](C)c4cn([C@H](CO)Cc5ccccc5)nn4)[C@@H]3CC[C@H]2C1=O | i | i | i | i | i | i
O=C(CCSCc1ccc(Cl)cc1)NC1CCCC1 | i | i | i | i | ? | ?
Cc1ccc(Cl)cc1N1CCN(S(=O)(=O)c2ccc3c(c2)CC(C)N3C(=O)C2CCC2)CC1 (stereo unspecified) | nt | nt | nt | i | nt | nt
CCOCCCn1c(C)nc2c(c1=O)c1nc3ccccc3nc1n2-c1ccc2c(c1)OCCO2 | i | i | i | i | ? | 5.22µM
COc1cccc(NC(=O)C2CC2(c2cccc(OC)c2)c2cccc(OC)c2)c1 (stereo unspecified) | i | i | i | i | ? | ?
CC(O)[C@@H](O)[C@H]1CNc2nc(N)[nH]c(=O)c2N1 (stereo partly specified) | nt | nt | i | nt | nt | nt
COc1cc(Cl)c(C)cc1NC(=O)c1cc2c(=O)oc3ccccc3c2s1 | nt | nt | nt | i | nt | nt
Nc1c(S(=O)(=O)c2ccccc2)c2nc3ccccc3nc2n1/N=C/c1cccc(O)c1 | i | i | i | i | i | i
O=C1CCCC(O)=C1C=NCc1ccccc1 | i | i | i | nt | i | i
O=C1C=C(NCc2ccc(Cl)cc2)CCC1 | i | i | i | i | i | i
CCOC(=O)N1CCC(Nc2ncnc3c2cnn3-c2ccc(Cl)cc2)CC1 | 54 | 120 | i | i | nt | i
COc1cc([N+](=O)[O-])c(OC)cc1SCc1n[nH]c(=S)n1-c1ccc(F)cc1 | i | i | i | i | 1.7µM | i
CCC(C)n1cnc2c(c1=O)c1nc3ccccc3nc1n2Cc1ccc2c(c1)OCO2 (stereo unspecified) | i | i | i | i | ? | 3.7µM
COc1ccc(-c2nc(CS(=O)CC(=O)NCc3ccc(F)cc3)c(C)o2)cc1 (stereo unspecified) | i | i | i | ? | ? | ?
CCC(C)(C)n1nnnc1C(c1cc(OC)ccc1OC)N1CCN(Cc2ccccc2)CC1 (stereo unspecified) | i | i | i | 32µM | i | ?
SMILES | CHX counter | Shiga toxin inh | NS1 inh | Sm TGR block | Pf growth 96h | Pf growth 48h
CCCCc1n[nH]c(=S)n1Cc1ccc(C)cc1 | i | i | nt | i | ? | ?
COc1ccc(CNC(=S)Nc2ccccc2-c2ccccc2)cc1 | i | i | nt | i | 8.3µM | ?
O=C(c1ccco1)N1CCn2c1nc1ccccc12 | 29 | 53 | i | i | i | i
CCOC(=O)C1CCCN(c2c(Nc3cccc(C)c3)c(=O)c2=O)C1 (stereo unspecified) | i | i | i | i | 8.3µM | nt
Cc1ccccc1C(=O)N1CCN(c2ccc([N+](=O)[O-])c(NCc3ccco3)c2)CC1 | i | i | i | i | ? | 13.1µM
CCn1nnnc1SCC(=O)c1cccc(OC)c1 | 19 | i | i | i | i | i
COc1ccc(NC(C)=O)cc1NC(=O)c1cccc(S(=O)(=O)N2CCN(Cc3ccccc3)CC2)c1 | nt | nt | nt | i | 3.7µM | ?
Cc1ccc(C(=O)NC(=S)Nc2ccc(NC(=O)c3cccc(Cl)c3)cc2)cc1 | i | i | i | i | ? | ?
O=C(Nc1ccc(Nc2ccc3c(c2)C(=O)c2ccccc2C3=O)c2c1C(=O)c1ccccc1C2=O)c1ccccc1 | nt | nt | i | nt | nt | nt
O=C(O)Cc1ccc(C(=O)c2ccc(Cl)cc2)s1 | i | i | i | i | i | nt
CCOC(=O)C1CCCN(C(=O)c2ccc(-c3ccc([N+](=O)[O-])cc3)o2)C1 (stereo unspecified) | nt | nt | nt | 6.31µM | i | i
COc1ccc(N(C(=O)/C=C\C(=O)Nc2ccc(Cl)cc2)C(C(=O)NCc2ccco2)c2ccc(C)cc2)cc1 (stereo unspecified) | nt | nt | nt | 7.94µM | nt | nt
COc1ccc(-c2cc(C(=O)OC(C)C(=O)Nc3c(C)n(C)n(-c4ccccc4)c3=O)c3ccccc3n2)cc1 (stereo unspecified) | i | i | i | i | i | i
COc1ccc(OC)c(Nc2nc(-c3cccs3)cs2)c1 | 23 | i | ? | i | nt | i
COc1ccccc1CNC(=O)CN1C(=O)N(C)C2(CCCCC2)C1=O | nt | nt | nt | i | i | i
CCN(CC)C(=O)COc1ccc(N(C)S(=O)(=O)c2ccc(NC(C)=O)cc2)cc1 | i | i | i | i | ? | i
C[C@@H]1COC(=O)O1 | i | i | nt | nt | nt | nt
Cc1ccc(C(=O)N2CCN(c3ncccn3)CC2)c(C)c1 | i | i | i | i | i | i
COc1ccc(CN2CCC(CO)(Cc3ccccc3C(F)(F)F)CC2)c(F)c1 | i | i | i | i | ? | 4.65µM
COc1cc(-c2cc(C(=O)Nc3ccncc3)c3ccccc3n2)cc(OC)c1OC | nt | nt | nt | i | 4.1µM | 8.3µM
Cc1ccc(C)c(NC(=O)NC2CCCCCCC2)c1 | i | i | i | i | ? | i
Cc1ccc(OCCNC(=O)/C=C/c2ccco2)cc1C | i | 78 | i | 1.1µM | i | i
CCOC(=O)c1c(C)[nH]c(C(=O)COC(=O)c2ccccn2)c1C | 37.7 | 99.6 | i | ? | i | i
COc1ccc(OC)c(Nc2nc(-c3c(C)nc4ncccn34)cs2)c1 | i | i | i | i | i | i[0.00184 µM]
CCCN1C(=O)COc2ccc(-c3n[nH]c(=O)c4ccccc34)cc21 | i | i | i | i | ? | i
SMILES | CHX counter | Shiga toxin inh | NS1 inh | Sm TGR block | Pf growth 96h | Pf growth 48h
CC1=CC2=NC(=O)/C(=C\c3cc(C)n(-c4ccccc4F)c3C)C(=N)N2O1 | 29 | 59 | i | i | ? | 10µM
O=C(c1nc2ccc(Cl)cn2c1CNCC[C@@H]1C[C@@H]2C=C[C@H]1C2)N1CCCCCCC1 | i | i | i | nt | i | ?
CCOc1ccc(C(=O)Nc2cc3c(cc2N2CCCC2)n(CC)c(=O)n3CC)cc1OCC | i | i | i | ? | 11.7µM | ?
Cc1cc(Br)ccc1S(=O)(=O)n1ccnc1C | i | i | i | nt | i | i
COc1cc(CC(=O)NCC2COc3ccccc3O2)cc(OC)c1OC (stereo unspecified) | i | i | nt | i | i | i
Cc1ccccc1-c1noc(-c2ccc(N3CCN(C)CC3)c([N+](=O)[O-])c2)n1 | nt | nt | nt | i | nt | nt

Screens deposited in PubChem by National Center for Advancing Translational Sciences (NCATS).
